The text below walks through data of PubChem BioAssay AID372 (MTDP, 2006).

About 770 (0.77%) of roughly 100,000 compounds were called active. Rule as the data show it: active = inhibition above about 50%; inactive = the rest. The entries come from a sample that favours actives as a whole.

The assay concerns the target Gag-Pol polyprotein (Human immunodeficiency virus type 1 group M subtype B (isolate HXB2)) (UniProt P04585). Description: RNase H inhibition, HIV 1 Gag Pol polyprotein, FRET biochemical assay, screening (AID 372). As to conditions: HIV-1 RT RNase H, FRET RNA/DNA substrate fluorescence; at 10 µM; active compounds read high.
For the compound `O=C(COc1ccc2ccccc2c1)N1CCN(Cc2ccc3c(c2)OCO3)CC1`, the inhibition (as a rule, the drop in the measured response relative to a control, in per cent) is 17% (inactive). In the case of `C/C(=C\c1ccc(Cl)cc1Cl)[N+](=O)[O-]`, the inhibition was 51% (active). The same measure for `N/C(=N\[N+](=O)[O-])N/N=C/c1ccc(-c2ccc(Cl)cc2)o1`: 6% (inactive); for `O=Cc1cn(Cc2c(Cl)cccc2Cl)c2ccccc12`: 34% (inactive); for `CN1C(=O)NC(=O)/C(=C/c2ccc(-c3cccc([N+](=O)[O-])c3)o2)C1=O`: 14% (inactive). On to `O=C1NC(=S)N(c2cccc(Br)c2)C(=O)/C1=C/c1ccco1`, for which the inhibition is 98% (active).

In the case of `COc1ccc(O)c(CN2CCN(c3ccccc3OC)CC2)c1`, the inhibition is 3% (inactive). The same measure for `C=CCOC(=O)C1=C(C)OC(N)=C(C(=O)OCC)C12C(=O)Nc1ccccc12` (stereo unspecified): 2% (inactive). On to `Cc1ccccc1N1CCN(Cc2ccc(Cl)cc2Cl)CC1`, for which the inhibition is 2% (inactive). As to `CCN(CC)C(=O)c1ccc(NC(C)=O)cc1`, the inhibition was 9% (inactive). Take `Clc1ccc(N2CCN(CCc3ccccc3)CC2)cc1`: the inhibition is 14% (inactive). The same measure for `COc1ccc(Br)cc1CN1CCN(C(=O)COc2ccccc2)CC1`: 42% (inactive); for `O=C1NC(=O)N(Cc2ccco2)C(=O)/C1=C\c1cn(Cc2ccccc2)c2ccccc12`: 23% (inactive); for `O=[N+]([O-])c1ccccc1CNCCc1ccc(F)cc1`: 1% (inactive).

Take `C=CCN1C(=O)NC(=O)/C(=C/c2ccc(-c3cc([N+](=O)[O-])ccc3Cl)o2)C1=O`: the inhibition is 22% (inactive). For the compound `O=c1c2ccccc2nc(-c2ccc(Cl)cc2Cl)n1-c1nccs1`, the inhibition is 6% (inactive).

Consider `O=C1NC(=O)C(=Cc2ccc(N3CCOCC3)c([N+](=O)[O-])c2)C(=O)N1`, for which the inhibition is 0% (inactive). `Cc1cccc(-n2c(/C=C/c3ccco3)nc3ccccc3c2=O)c1`: the inhibition is 4% (inactive).

Turning to `O=C1NC(=O)C(=Cc2cn(-c3ccccc3)nc2-c2ccc(F)cc2)C(=O)N1`, the inhibition is 53% (active). Turning to `O=C1NC(=O)N(Cc2ccco2)C(=O)/C1=C\c1ccc(-c2cccc([N+](=O)[O-])c2)o1`, the inhibition was 57% (active). The same measure for `Cc1cc(C=C2C(=O)NC(=O)NC2=O)c(C)n1-c1ccc(Br)cc1`: 9% (inactive).
